hcDAF12 agonist: H. contortus DAF-12 nuclear receptor activators, primary screen, cell-based, luminescence, HEK293, lit1-tk-luc reporter; HEK293 hcDAF-12 lit1-tk-luc reporter; 0% DMSO, 100% Δ7-dafachronic acid; activation, % at 6.8 µM; 1.4% of 370,000 active; AID 652067, 2013;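 active means activation above the mean of all tested compounds plus 3 SD, cut at about 5.5% in these data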
hgDAF12 agonist: H. glycines DAF-12 receptor agonists, primary screen, cell-based, luminescence, HEK293, GAL4 fusion, UAS-luciferase | HEK293 GAL4-hgDAF12 UAS-luciferase reporter, agonist luminescence; normalized to butyrate control | activation, % at 6.8 µM | Nuclear hormone receptor DAF-12 (Heterodera glycines), GAL4 fusion | 1.8% of 370,000 active;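 active means activation above a cutoff set at the mean of all screened compounds plus 3 SD, cut at about 10% in these data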
ssDAF12 agonist: S. stercoralis DAF-12 nuclear receptor activators, primary screen, cell-based, luminescence, HEK293, GRIP1 co-expression, lit1-tk-luc | 1% of 370,000 active | HEK293 ssDAF-12/GRIP1 lit1-tk-luc reporter; % of 3 µM dafachronic acid response | activation, % at 6.8 µM | Nuclear hormone receptor DAF-12 (Strongyloides stercoralis) | AID 652126, 2013;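 active means activation above the mean over all tested compounds plus 3 SD, cut at about 0.9% in these data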
esBAF inh: Bmi1 luciferase reporter increase in mESCs, primary screen, esBAF inhibitor project, mouse ES cells, Bmi1 luciferase knock-in, single point; 24 h; 100% = twice the neutral-well signal; 2% of 350,000 active; reporter increase, % at 12.5 µM; in the data active means activation above about 40%; inconclusive means no clear call, values can overlap the other calls;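 further: a rise in the Bmi1 reporter signal indicates esBAF inhibition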
Wnt bcat act: Wnt/beta-catenin pathway activators, primary screen, cell-based, plate reader, single point; activation, % at 9.35 µM; AID 743398, 2014; Wnt/beta-catenin reporter cell assay, activator; 1.2% of 300,000 active; in the data active means activation above about 30%, passing the limit was not always enough; inconclusive means no clear call, values can overlap the other calls
DAX1 inh: DAX1 (NR0B1) inhibitors on StAR promoter, primary screen, cell-based, luminescence, SF-1 (NR5A1), full-length DAX-1. inhibition, % at 6.8 µM. 1.1% of 370,000 active. HEK293T StAR-luciferase reporter, SF-1/DAX-1 repression relief;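 active means inhibition above the mean over all tested compounds plus 3 SD, cut at about 3.6% in these data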;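 further: higher inhibition means more luminescence from relief of DAX-1 repression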
DAX1 inh confirm: DAX1 (NR0B1) inhibitors relieving SF-1 repression, confirmation, cell-based, luminescence, HEK293T, full-length DAX-1, SF-1 activated StAR promoter; shares compounds with DAX1 inh; HEK293T StAR-promoter luciferase reporter, SF-1/DAX-1 repression; inhibition, % at 6.8 µM; 87% of 2,400 active; AID 652134, 2013;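 active means inhibition above the average of every tested compound plus 3 SD, cut at about 3.8% in these data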
SF1 AF2mut Luc: StAR reporter signal changes without DAX1, counter-screen for DAX1 inhibitor project, cell-based, luminescence, AF-2 mutant SF-1, transactivation; shares compounds with DAX1 inh; HEK293 StAR-luciferase, SF-1 AF2 mutant; inhibition, % at 6.8 µM; AID 652136, 2013; 78% of 2,400 active;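 active means inhibition above the mean of all tested compounds plus 3 SD, cut at about 3% in these data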
LXR ag: LXR agonists, Gal4 luciferase reporter, confirmation, counter-screen for hcDAF-12 agonist project, cell-based, luminescence, HEK293, H. contortus campaign; shares compounds with hcDAF12 agonist; HEK293 Gal4-LXR tk-luc reporter, 24 h; normalized: DMSO 0%, positive control 100%; activation, % at 6.8 µM; 3,400 tested, under 10 active; AID 743027, 2013;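 active means mean percent activation of the reporter above a cutoff set as the average over tested compounds plus their standard deviation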
Target sequence (P55055 whole entry, looked up, the tested form may be a part): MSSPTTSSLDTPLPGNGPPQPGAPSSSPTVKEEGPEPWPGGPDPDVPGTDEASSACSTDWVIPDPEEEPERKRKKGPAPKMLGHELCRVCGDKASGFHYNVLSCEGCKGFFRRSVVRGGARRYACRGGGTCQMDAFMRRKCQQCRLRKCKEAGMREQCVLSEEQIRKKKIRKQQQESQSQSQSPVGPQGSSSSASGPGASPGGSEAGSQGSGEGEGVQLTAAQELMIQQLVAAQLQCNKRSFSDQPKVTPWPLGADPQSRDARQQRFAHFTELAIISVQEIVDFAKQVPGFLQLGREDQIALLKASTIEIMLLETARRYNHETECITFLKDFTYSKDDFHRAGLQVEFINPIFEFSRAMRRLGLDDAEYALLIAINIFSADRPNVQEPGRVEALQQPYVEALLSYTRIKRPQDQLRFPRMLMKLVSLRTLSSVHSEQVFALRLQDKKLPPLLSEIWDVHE
hcDAF12 ag: H. contortus DAF-12 receptor agonists, confirmation, cell-based, luminescence, HEK293, lit1-tk-luc, triplicate; shares compounds with hcDAF12 agonist; HEK293 hcDAF-12 lit1-tk-luc reporter; % of Δ7-dafachronic acid response; activation, % at 6.8 µM; 61% of 3,400 active; AID 743032, 2013;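 active means mean activation across triplicate tests above the threshold derived from the earlier primary screen, cut at about 5.5% in these data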
hgDAF12 conf: H. glycines DAF-12 receptor agonists, confirmation, cell-based, luminescence, HEK293, GAL4-LBD fusion. shares compounds with hgDAF12 agonist. HEK293 GAL4-hgDAF12 luciferase reporter, agonist mode; percent of butyrate response. activation, % at 6.8 µM. 80% of 3,300 active. AID 743050, 2013;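 active means mean activation over triplicate wells above the hit cutoff derived from the earlier primary screen, cut at about 11% in these data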
LXR ag 2: LXR agonists, Gal4 luciferase reporter, confirmation, counter-screen for hgDAF-12 agonist project, cell-based, luminescence, HEK293, H. glycines campaign | 24 h | activation, % at 6.8 µM | shares compounds with hgDAF12 agonist | 3,300 tested, under 10 active;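 active means mean activation of the triplicate above a set limit carried over from the primary screen, none filed active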
Numbers stand for hits; 0 = inactive; ? = inconclusive; - = no result shown. The list is not random: actives were taken first. Their share in the collection is about 4.2%.

SMILES	hcDAF12 agonist	hgDAF12 agonist	ssDAF12 agonist	esBAF inh	Wnt bcat act	DAX1 inh	DAX1 inh confirm	SF1 AF2mut Luc	LXR ag	hcDAF12 ag	hgDAF12 conf	LXR ag 2
CN(C)CCNc1ncnc2c1cnn2-c1ccc(Cl)cc1	7.8	19	0	0	0	5.5	10.0	6.6	0	0	14	0
CN1C[C@@H]2[C@H](c3ccccc31)[C@H](CO)N2C(=O)CN1CCOCC1	-	-	-	0	-	-	-	-	-	-	-	-
CSCc1ccc(C(=O)Nc2ccc(C(N)=O)cc2)cc1	0	13	0	-	0	5.3	9.6	5.0	-	-	13	0
Cc1ccn2c(Cc3ccccc3)c(-c3ccc(Br)cc3)nc2c1	0	17	0	0	0	8.4	5.3	0	-	-	0	0
CC(C)N1CCC(=NNC(=O)c2cccs2)CC1	6.1	14	1.5	0	0	9.6	0	0	-	-	0	0
COc1ccc(/C=C/C(=O)Nc2ccccc2C(=O)O)cc1	6.2	14	0	0	0	5.2	7.9	0	-	-	11	0
Cc1cccc(NC(=O)Nc2ccc(F)cc2)n1	0	0	0	?	0	0	-	-	-	-	-	-
CO[C@H]1CN(C)C(=O)c2ccc(NC(=O)C3CCC3)cc2OC[C@@H](C)N(Cc2ccc(F)cc2)C[C@H]1C	-	-	-	0	-	-	-	-	-	-	-	-
COc1ccccc1C(=O)Nc1cc2ccccc2oc1=O	-	-	-	0	-	-	-	-	-	-	-	-
C(=C\c1nc(-c2ccccc2)no1)/c1ccccc1	5.8	17	0	0	0	5.9	17	6.7	-	-	23	0
Cc1cccc(NC(=O)c2ccccc2O)c1C	0	0	0	-	0	0	-	-	-	-	-	-
